These results are taken from PubChem BioAssay (Tox21).

Molecules are shown by their SMILES. “And” between values parts separate entries of the source, which are not always exact repeats. Equal values may be shown once. Results filed as inconclusive are left out. Unmarked numbers belong to inactive results. The source made the active and inactive calls. Unless noted, calls follow the shape of the dose curve; as a rule, active = well fitted curve in the direction sought with a large enough effect in the repeat runs; inconclusive = weak or mixed curves; inactive = no such curve, though single readings can be large; an effect the other way counts as inactive or inconclusive.

The target in assay [1] is Peroxisome proliferator-activated receptor delta (Homo sapiens) (UniProt Q03181). As to the kind of experiment: qHTS assay to identify small molecule agonists of the peroxisome proliferator-activated receptor delta (PPARd) signaling pathway (AID 743212; calls by dose curve). Summed up:
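Quantitative high-throughput agonist screen in a HEK293H beta-lactamase reporter line under UAS control. Compounds in DMSO, at 37 C. Fluorescence read after 2 h with FRET substrate at room temperature.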
For orientation: Quantitative high-throughput screening tests each substance at several concentrations.

A short description of assay [2]: qHTS assay to identify small molecule antagonists of the peroxisome proliferator-activated receptor delta (PPARd) signaling pathway - cell viability counter screen (AID 743213). Also: nearly all actives have a fitted effect of over 50% in size. Also: potency is read from the fitted curve at half-maximal effect. Summed up: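 In this counter screen, HEK293H cells carrying a UAS-beta-lactamase reporter are co-treated with test compounds and 300 nM L165041 (final) for 17 h at 37 C; cell viability is quantified by CellTiter-Glo luminescence.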

Assay [3] addresses Peroxisome proliferator-activated receptor delta (Homo sapiens) (UniProt Q03181). As to the kind of experiment: qHTS assay to identify small molecule antagonists of the peroxisome proliferator-activated receptor delta (PPARd) signaling pathway (AID 743215; active = well fitted inhibition curve with a large enough effect in the signal ratio in the repeat runs, not every such curve was filed as active; the % refers to the signal ratio;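 also: cells stimulated with agonist L165041 at 300 nM final during compound exposure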; also: potency is read from the fitted curve at half-maximal effect). Summed up:
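Inhibition of L165041-driven (300 nM final) PPARd signaling is scored in HEK293H UAS-bla cells. Exposure lasts 17 h at 37 C; beta-lactamase activity is then read by FRET substrate fluorescence after 2 h at room temperature.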

The target in assay [4] is Bile acid receptor (Homo sapiens) (UniProt Q96RI1). Kind of assay: qHTS assay to identify small molecule antagonists of the farnesoid-X-receptor (FXR) signaling pathway (AID 743217; active = well fitted inhibition curve with a large enough effect in the signal ratio in the repeat runs, not every such curve was filed as active; the % refers to the signal ratio). An outline of the steps:
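Antagonist mode against 50 uM (final) chenodeoxycholic acid stimulation in FXR-bla HEK 293T cells, 16 h at 37 °C. Inhibition detected as reduced beta-lactamase activity via LiveBLAzer B/G FRET fluorescence after 2 h at room temperature.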

The nature of assay [5]: qHTS assay to identify small molecule agonists of the farnesoid-X-receptor (FXR) signaling pathway - cell viability counter screen (AID 743218). Also: nearly all actives have a fitted effect of over 45% in size. Also: potency is read from the fitted curve at half-maximal effect. Summed up: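 Cytotoxicity counter-screen run in parallel, same wells: FXR-UAS-bla HEK 293T cells dosed 16 h at 37 C, viability read by CellTiter-Glo luminescence after 30 min at room temperature.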
Assay [6] has as its target Bile acid receptor (Homo sapiens) (UniProt Q96RI1). Kind of assay: qHTS assay to identify small molecule agonists of the farnesoid-X-receptor (FXR) signaling pathway (AID 743220; active = well fitted activation curve with a large enough effect in the signal ratio in the repeat runs, not every such curve was filed as active; the % refers to the signal ratio). An outline of the steps: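 Beta-lactamase reporter under UAS control in GeneBLAzer FXR HEK 293T cells (5000/well) measured with LiveBLAzer FRET substrate after 2 h at room temperature. Compound exposure lasted 16 h at 37C.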

Assay [7] is described as follows: qHTS assay to identify small molecule antagonists of the farnesoid-X-receptor (FXR) signaling pathway - cell viability counter screen (AID 743221; active = well fitted cell-killing curve with a large enough effect in the repeat runs, not every such curve was filed as active; also: nearly all actives have a fitted effect of over 50% in size; also: potency is read from the fitted curve at half-maximal effect). An outline of the steps:
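In GeneBLAzer FXR-UAS-bla HEK 293T cells stimulated with 50 uM chenodeoxycholic acid (final), compounds acted for 16 h at 37 C. Viability was assessed afterwards by CellTiter-Glo luminescence.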

Assay [8] has as its target Vitamin D3 receptor (Homo sapiens) (UniProt P11473). Kind of assay: qHTS assay to identify small molecule agonists of the vitamin D receptor (VDR) signaling pathway (AID 743222; calls by dose curve). Summed up: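 Quantitative HTS agonist-mode screen: compounds in DMSO were pin-transferred onto VDR-bla cells and incubated 16 h at 37C, 5% CO2. Reporter activity was detected with LiveBLAzer B/G FRET substrate after 2 h at room temperature.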

The target is the same in assay [9]. As to the kind of experiment: qHTS assay to identify small molecule antagonists of the vitamin D receptor (VDR) signaling pathway (AID 743223; active = well fitted inhibition curve with a large enough effect in the signal ratio in the repeat runs, not every such curve was filed as active; the % refers to the signal ratio). An outline of the steps: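 Agonist 1alpha,25-dihydroxyvitamin D3 (3 nM in well) was added with each compound to VDR-bla cells preincubated 4 h. Cells stood 16 h at 37C, then FRET substrate 2 h at room temperature; fluorescence intensity recorded.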

Assay [10] is described as follows: qHTS assay to identify small molecule agonists of the peroxisome proliferator-activated receptor delta (PPARd) signaling pathway - cell viability counter screen (AID 743211). Also: nearly all actives have a fitted effect of over 55% in size. Also: potency is read from the fitted curve at half-maximal effect. Summed up:
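Luminescent ATP viability assay (CellTiter-Glo, 30 min RT) in UAS-bla HEK293H cells carrying the PPAR delta reporter construct, 3000 cells/well, after a 17 h compound treatment at 37 C.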

Sequence of Vitamin D3 receptor (Homo sapiens) (P11473 whole entry, looked up): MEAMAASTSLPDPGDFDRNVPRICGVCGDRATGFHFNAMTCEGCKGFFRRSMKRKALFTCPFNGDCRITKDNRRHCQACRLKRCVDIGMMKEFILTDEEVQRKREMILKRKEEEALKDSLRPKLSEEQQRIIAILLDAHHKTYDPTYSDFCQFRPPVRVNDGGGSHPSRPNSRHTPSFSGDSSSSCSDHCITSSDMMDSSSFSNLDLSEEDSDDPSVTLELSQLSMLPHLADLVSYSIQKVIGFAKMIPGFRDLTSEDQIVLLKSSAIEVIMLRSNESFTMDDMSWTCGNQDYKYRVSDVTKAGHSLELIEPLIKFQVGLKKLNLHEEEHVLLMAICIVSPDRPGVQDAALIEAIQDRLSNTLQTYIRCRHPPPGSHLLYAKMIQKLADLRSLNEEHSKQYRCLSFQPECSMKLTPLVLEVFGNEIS
Sequence of Peroxisome proliferator-activated receptor delta (Homo sapiens) (Q03181 whole entry, looked up): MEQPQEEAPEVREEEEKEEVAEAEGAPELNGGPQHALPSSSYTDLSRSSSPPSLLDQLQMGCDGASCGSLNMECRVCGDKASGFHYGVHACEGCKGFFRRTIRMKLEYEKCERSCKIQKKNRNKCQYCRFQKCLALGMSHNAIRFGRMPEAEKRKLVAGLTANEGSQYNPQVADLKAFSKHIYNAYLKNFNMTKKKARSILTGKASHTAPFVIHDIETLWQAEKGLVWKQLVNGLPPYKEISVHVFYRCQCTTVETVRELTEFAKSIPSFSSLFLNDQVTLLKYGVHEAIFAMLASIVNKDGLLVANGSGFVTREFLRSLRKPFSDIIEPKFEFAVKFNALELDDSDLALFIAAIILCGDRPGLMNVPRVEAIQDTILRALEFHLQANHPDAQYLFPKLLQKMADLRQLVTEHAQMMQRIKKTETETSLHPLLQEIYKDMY
Sequence of Bile acid receptor (Homo sapiens) (Q96RI1 whole entry, looked up): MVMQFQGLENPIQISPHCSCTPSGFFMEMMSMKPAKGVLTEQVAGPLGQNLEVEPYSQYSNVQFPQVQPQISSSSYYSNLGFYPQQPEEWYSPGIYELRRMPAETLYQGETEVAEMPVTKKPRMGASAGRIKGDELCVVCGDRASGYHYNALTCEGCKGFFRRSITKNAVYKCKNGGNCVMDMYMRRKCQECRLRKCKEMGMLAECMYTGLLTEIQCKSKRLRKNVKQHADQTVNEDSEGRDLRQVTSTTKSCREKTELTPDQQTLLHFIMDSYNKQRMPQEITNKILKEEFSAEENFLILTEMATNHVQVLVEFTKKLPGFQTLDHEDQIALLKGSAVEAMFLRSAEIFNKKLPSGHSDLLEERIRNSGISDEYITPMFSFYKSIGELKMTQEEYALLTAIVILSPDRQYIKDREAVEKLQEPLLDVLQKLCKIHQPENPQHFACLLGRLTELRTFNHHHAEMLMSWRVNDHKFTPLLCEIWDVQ

On to `C[C@H]1C[C@@H](O)CC(C)(C)C1`, for which the compound was classed as inactive in assay [1], in [4], in assay [6], in assay [8] and in assay [9]. For the same compound, the Potency result in assay [2], in [3], in assay [5] and in [7] was “inactive” throughout.

As for `CS(=O)(=O)O`, the Potency entry in assay [10] and in assay [7] was “inactive” throughout. In addition, the call in [4], in [6] and in assay [8] was inactive.

Consider `CC(C)(C)c1ccc(O)c(O)c1`, for which the Potency in assay [10] was 25.4 µM (active); in [3], 50.7 µM (active). The Potency result in assay [7] was “inactive”.

Turning to `N[C@H]1CN(c2c(F)cc3c(=O)c(C(=O)O)cn(C4C[C@H]4F)c3c2Cl)CC12CC2` (stereo partly specified), the Potency entry in [10], in assay [2], in [5] and in assay [7] was “inactive” each time. Moreover, the outcome in [8] was inactive.

For `Oc1ccc(C2CNCCc3c2cc(O)c(O)c3Cl)cc1` (stereo unspecified), the Potency result in assay [10], in [2], in assay [5] and in assay [7] was “inactive” each time. In [8], the result was inactive.

Take `NS(=O)(=O)c1cc(C(=O)NN2C[C@H]3[C@H]4CCC(C4)[C@H]3C2)ccc1Cl`: the Potency result in assay [10], in assay [2] and in assay [7] was “inactive” throughout.

As to `CO[C@]12C[C@@H](COC(=O)c3cncc(Br)c3)CN(C)[C@@H]1Cc1cn(C)c3cccc2c13`, the Potency entry in assay [10], in [2], in [5] and in assay [7] was “inactive” in each case. In addition, the compound was classed as inactive in [8].

`CCCCCCCCS(=O)(=O)Cl`: the compound was classed as inactive in assay [1], in [8] and in assay [9]. Besides, the Potency entry in assay [2], in assay [3], in [5] and in assay [7] was “inactive” throughout.

As for `CN(C)CCCNCCCN(C)C`, the Potency entry in assay [10], in assay [2], in assay [5] and in assay [7] was “inactive” each time. Besides, the compound was classed as inactive in [8] and in assay [9].

As for `C=CCS(=O)(=O)O`, the compound was classed as inactive in assay [1], in assay [4] and in assay [6]. Besides, the Potency result in [2], in assay [3], in assay [5] and in assay [7] was “inactive” each time.

For the compound `COC(=O)c1c(Cl)c(Cl)c(C(=O)OC)c(Cl)c1Cl`, the compound was classed as inactive in assay [1], in assay [4], in [6] and in assay [8]. In addition, the Potency entry in [2], in assay [3], in assay [5] and in assay [7] was “inactive” in each case.

`COc1nc(N)nc2c1ncn2[C@@H]1O[C@H](CO)[C@@H](O)[C@@H]1O`: the Potency result in [10], in [5] and in [7] was “inactive” each time. Besides, the call in assay [9] was inactive.

With `CC(C)=CCCC(C)CC(=O)O` (stereo unspecified), the call in [1] and in assay [8] was inactive. Also, the Potency entry in [2], in assay [3], in assay [5] and in [7] was “inactive” in each case.

Regarding `c1ccc(CC2=NCCN2)cc1`, the Potency entry in assay [10] and in [7] was “inactive” throughout. Besides, the compound was classed as inactive in assay [4] and in [6].

For the compound `CCOC(=O)CC(C)=O`, the Potency result in assay [10], in assay [2], in assay [5] and in assay [7] was “inactive” in each case. In addition, in [8], the call was inactive.

For the compound `CN(C)CCCN1c2ccccc2CCc2ccc(Cl)cc21`, the Potency was 38.9 µM (active) and 29.8 µM (active) in assay [10]; 21.9 µM (active) and 13.3 µM (active) in assay [2]; 24.5 µM (active) in assay [5]; 49 µM (active) in assay [7]. The result in assay [8] was inactive.

On to `CCN1CCC[C@H]1CNC(=O)c1cc(S(N)(=O)=O)ccc1OC`, for which the Potency entry in [10], in assay [2], in assay [5] and in assay [7] was “inactive” throughout. Also, the compound was classed as inactive in [8].

Consider `Brc1c(NC2=NCCN2)ccc2nccnc12`, for which the Potency entry in [10], in assay [2], in assay [5] and in assay [7] was “inactive” in each case. The compound was called inactive in assay [8].

Turning to `CN1C(=O)N(C)C(O)C1O` (stereo unspecified), the outcome in assay [1], in assay [8] and in [9] was inactive. Besides, the Potency result in [2], in [3], in assay [5] and in [7] was “inactive” each time.

Consider `O=C1OC(=O)C2CCCCC12` (stereo unspecified), for which the Potency entry in assay [10], in assay [2] and in [7] was “inactive” in each case. Moreover, the compound was classed as inactive in [8] and in assay [9].

`CC/C=C\CC/C=C/C(OCC)OCC`: in assay [1], the call was inactive. The Potency entry in assay [2], in assay [3], in assay [5] and in assay [7] was “inactive” in each case.

Regarding `CCOC(=O)C(=O)OCC`, the call in assay [1], in assay [8] and in [9] was inactive. Moreover, the Potency entry in assay [2], in assay [3], in [5] and in [7] was “inactive” in each case.
